# This excerpt belongs to a sample that is enriched for hits.
# RMI-FANCM inh – RMI-FANCM interaction inhibition; Fluorescence polarization, RMI core complex with F-MM2 peptide; hits give low values; FP signal (polarization) at 33 µM; actives 0.58% (n = 70,000); in the data active = FP signal below about 40
# An asterisk follows results filed as active; ! = not active in a repeat.
SMILES,RMI-FANCM inh
Cc1ccc2nc(C)c(NC(=O)Cc3cccs3)c(=O)n2c1,28*
CCn1c(/C=N\Nc2nc3ccccc3s2)nc2ccccc21,59
O=C(Cc1ccccc1)NCCOc1ccc2nnc(-c3ccccc3)n2n1,69
C/C(NNc1ccccc1)=C(/C#N)C(N)=S,52
Cc1[nH]c2ccccc2c1C(Nc1ccccn1)c1cccc([N+](=O)[O-])c1 (stereo unspecified),25*!
O=C1c2ccc(O)c(O)c2C(=O)c2c(O)ccc(O)c21,43
CC1(C)C2CC[C@]3(C)C(C(=O)C=C4[C@H]5C[C@@](C)(C(=O)O)CC[C@]5(C)CC[C@]43C)[C@@]2(C)CC[C@@H]1O (stereo partly specified),53
CCOC(=O)CNC(=O)c1cc([N+](=O)[O-])ccc1Oc1ccc(OC)cc1,59
CCn1ccc(C(=O)Nc2cccc3c2C(=O)NC3=O)n1,59
Cc1onc(-c2c(Cl)cccc2Cl)c1C(=O)N[C@@H]1C(=O)N2[C@@H]1SC(C)(C)[C@@H]2C(=O)O,65
O=C(CC1CCCCN1S(=O)(=O)c1ccccc1)NCc1ccc2c(c1)OCO2 (stereo unspecified),68
Oc1c(Br)cc(Br)cc1/C=N\n1cnnc1,-6
O=C(NCCn1ncc2c(=O)n(Cc3cccc(C(F)(F)F)c3)cnc21)c1cccs1,68
Fc1ccc(-c2csc(N/N=C\c3ccccc3)n2)cc1,56
Cc1cccc(-c2nc3scc(CCN)n3n2)c1,72
Cc1ccc(-n2c(C)nc3ccc(NC(=O)Nc4ccc(F)c(Cl)c4)cc3c2=O)cc1,72
O=S(=O)(c1ccccc1)c1nc(COc2ccc(Cl)cc2Cl)oc1NCc1ccccc1,58
Nc1nc2[nH]c(=O)cnc2c(=O)[nH]1,50
NC(=O)C1Cc2ccccc2N1C(=O)c1cccs1 (stereo unspecified),53
Cc1cc(=O)[nH]c(-n2nc(C)c(CCC(=O)Nc3ccccc3F)c2C)n1,60
COc1ccccc1NC(=O)c1cc2cc3c4c(c2oc1=N)CCCN4CCC3,-35
O=C(CSc1cn(Cc2ccc(Br)cc2)c2ccccc12)N1CCN(c2ccccc2)CC1,58
C[C@H](NC(CCc1ccccc1)C(=O)O)C(=O)N1CCC[C@H]1C(=O)O (stereo partly specified),34*
Cc1ccc(C)c(S(=O)(=O)Nc2ccccc2F)c1,73
COCC(=O)N1CCCc2ccc(NS(=O)(=O)Cc3cccc(C)c3)cc21,73
SMILES,RMI-FANCM inh
CCC(=O)Oc1ccc(N2C(=O)c3ccccc3C2=O)cc1,31*
Cc1ccc2c(c1)sc(=NC(=O)c1cc(Cl)sc1Cl)n2C,107
Cc1ccc(NC(=O)C(=O)NCC2CCN(C(C)C)CC2)cc1C,79
CS(=O)(=O)OC1C=CS(=O)(=O)C1 (stereo unspecified),59
CC1CC(C)CN(S(=O)(=O)c2cc3c4c(c2)CCC(=O)N4CCC3)C1 (stereo unspecified),54
Cc1ccc(S(=O)(=O)N=Cc2cccc([N+](=O)[O-])c2)cc1,61
O=C(C1=C(Cl)c2cccc3cccc(c23)C1=O)c1ccccc1,52
Cc1cc(C(=O)N(Cc2cccnc2)c2nc3ccc(F)cc3s2)on1,62
CSc1sc(C(=O)NC(=O)Nc2ccc(Cl)cc2)c2c1-c1nocc1CC2,46
CCOc1ccc(OCCNS(=O)(=O)c2ccc(Cl)c(Cl)c2)cc1,60
C=CCn1c(SCC(=O)NCc2ccc3c(c2)OCO3)nc2scc(-c3ccc(C)o3)c2c1=O,97
CCOC(=O)N1CCN(CC(O)COc2ccc(-c3ccccc3)cc2)CC1 (stereo unspecified),65
O=C(NCc1ccco1)c1n[nH]nc1Nc1cccc(Cl)c1,59
N#Cc1c(SCC(=O)c2ccc(O)c(O)c2)nc2c(c1-c1ccc(OCc3ccccc3)cc1)CCCC2,24*
O=C(O)C1CCCN(S(=O)(=O)c2ccc(Cl)cc2)C1 (stereo unspecified),56
N#Cc1ccc(Cl)nn1,65
Oc1ccc(Cl)cc1C=Nc1cccc(C(F)(F)F)c1,50
Nc1nc(SCc2c(F)cccc2Cl)[nH]c(=O)c1NC(=O)c1ccco1,55
O=[N+]([O-])c1cnc(Nc2cc(Cl)ccc2Cl)c([N+](=O)[O-])c1,57
CSc1nccc(-c2ccc(Br)s2)n1,62
CCOC(=O)c1c(C)oc2c(F)c(F)c(F)c(F)c12,62
CCOC(=O)/C(C#N)=C/Nc1ccc(S(=O)(=O)c2ccc(N/C=C(\C#N)C(=O)OCC)cc2)cc1,56
Cc1ccc(C(=O)CSc2nccn(-c3ccc(Br)cc3)c2=O)c(C)c1,76
N#C/C(=C/c1ccoc1-c1ccc([N+](=O)[O-])cc1)C(N)=S,24*
COC(=O)c1ccc(/C=C2\SC(=S)N(CCCCCC(=O)Nc3nc(C)cs3)C2=O)cc1,58
SMILES,RMI-FANCM inh
CCc1cccc2sc(NC(=O)c3cccc(S(=O)(=O)CC)c3)nc12,64
CCOc1cccc2cc(C(=O)NCCn3ncccc3=O)c(=O)oc12,65
N#C/C(=N/Nc1cc(C(F)(F)F)cc(C(F)(F)F)c1)C(=O)c1ccco1,54
COc1cccc(N2CCc3c(C)c(C#N)c4nc5ccccc5n4c32)c1,14*
CCc1nnc(C2CCN(C(=O)NC3CCCCC3)CC2)s1,63
O=C1NC(=S)/C(=C/c2cccnc2)S1,-19*
COc1cc2cc(CNc3ccc(C)cc3)c(=O)n(CC(=O)Nc3ccc(F)cc3F)c2cc1OC,9*
C=CC1=C(C(=O)O)N2C(=O)[C@@H](NC(=O)C(=NO)c3csc(N)n3)[C@H]2SC1,34*
COc1cc(N=Cc2ccccc2OC(=O)c2cc(OC)c(OC)c(OC)c2)c(OC)cc1Cl,28*
Oc1c(Cl)cc(Cl)cc1C=NCC1CCC(CN=Cc2cc(Cl)cc(Cl)c2O)CC1 (stereo unspecified),10*
CCN1C(=O)/C(=C/c2ccc(F)cc2)NC1=S,66
CCOC(=O)/C(C#N)=C\Nc1cc(OC)cc2cccnc12,54
N#Cc1c(N)c(C#N)c2c(c1-c1ccco1)Cc1ccccc1-2,12*
COc1ccc(/C=N\N=C2\NC(=O)C(CC(=O)Nc3ccccc3)S2)cc1 (stereo unspecified),80
COc1ccc(CC(=O)NCC(c2cccc3ccccc23)N(C)C)cc1 (stereo unspecified),51
CCN(CC)CC(O)Cn1c2ccc(Cl)cc2c2cc(Cl)ccc21 (stereo unspecified),84
Cc1cccc2c1Oc1nc(-c3ccccc3)nc(SCC(=O)Nc3ccc4c(c3)OCCO4)c1C2,87
COc1ccc(-c2csc3c(=O)n(Cc4cc(C)ccc4C)cnc23)cc1OC,61
O=c1ccc(-c2ccc(F)cc2)nn1CCCNS(=O)(=O)c1ccc2c(c1)OCCO2,67
O=c1c(N=Nc2ccc3c(c2)OCO3)c(-c2ccccc2)[nH]n1-c1ccccc1,51
COC(=O)c1ccc2nc(NC(=O)c3ccnn3C)sc2c1,66
Cc1nn2c(N)csc2nc1=O,19*
CC(C)NC(=O)c1ccc(Cn2c(SCC#N)nc3cc4c(cc3c2=O)OCO4)cc1,63
CNC(=O)c1ccsc1NC(=O)CSC(C)=O,66
CC1CCc2c(sc(NC(=O)CCS(=O)(=O)c3ccc(F)cc3)c2C(N)=O)C1 (stereo unspecified),79
COc1ccc(SCC(=O)Nc2ccc3c(c2)C(=O)N(C)C3=O)cc1,66
CCOc1ccccc1NC(=O)/C(C#N)=C\c1ccc(-c2cccc([N+](=O)[O-])c2)o1,87
COc1ccc2nc(-c3ccc(Cl)c(NC(=O)c4ccccc4C)c3)cn2n1,33*
O=c1/c(=C/c2ccccc2)sc2nnc(-c3ccc(Cl)cc3)n12,52

# Screening data: PubChem, Small Molecule Screening Facility, UW Madison
